From the supplement of paper PMC9135407
Where a name gives a salt, the structure may show the parent alone.

Test system: primary human hepatic stellate cells (donor 1)
Assay: PSMB2 reference mRNA level vs DMSO (fold); higher = more PSMB2 expression
Details: 48 h
Description: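 Secondary qRT-PCR screen in primary human HSCs (donor 1), 384-well plates, with compounds dispensed in quadruplicate and incubated for 48 h. Cells-to-CT lysates were used for multiplexed TaqMan qPCR of ACTA2 or COL1A1 with PSMB2 as reference. Fold changes versus DMSO come from a linear model (Ct_gene ~ Ct_PSMB2 + plate + chemical). A hit is defined as COL1A1 and ACTA2 FC <0.5 (FDR <0.05) with PSMB2 between 0.2 and 2.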

SMILES	PSMB2 reference mRNA level
CCCCCCCCCCCCC/C=C/[C@@H](O)[C@H](CO)N(C)C [N,N-Dimethylsphingosine] (3.33333 µM)	0.511
Clc1ccccc1CNCC1CCC(CNCc2ccccc2Cl)CC1 (stereo not given) (33.3333 µM)	0.138
Nc1ccc(C(=O)Nc2cccc(-c3nc(N4CCOCC4)c4oc5ncccc5c4n3)c2)cn1 (6.66667 µM)	3.27
CN1CCC(CNc2ccc3ncc(-c4cccc(OC(F)(F)F)c4)n3n2)CC1 (6.66667 µM)	0.712
CC(/C=C/C(=O)NO)=C\[C@@H](C)C(=O)c1ccc(N(C)C)cc1 [Trichostatin A] (3.33333 µM)	1.36
CN1CCN2c3ccccc3Cc3ccccc3C2C1 (stereo not given) [Mianserin hcl] (25.2333 µM)	1.26
COc1ccccc1OCCNCC(O)COc1cccc2[nH]c3ccccc3c12 (stereo not given) [Carvedilol] (33.3333 µM)	2.15
Cc1cc(Nc2cc(N3CCN(C)CC3)nc(/C=C/c3ccccc3)n2)n[nH]1 (11.1 µM)	0.122
CCNC(=O)c1noc(-c2cc(C(C)C)c(O)cc2O)c1-c1ccc(CN2CCOCC2)cc1 (11.1 µM)	1.72
c1ccc2c(NCCCCCCCNc3c4c(nc5ccccc35)CCCC4)c3c(nc2c1)CCCC3 [bis(7)-Tacrine] (3.33333 µM)	0.971
CC#CCOC(=O)c1c(C)nc2sc3c(c2c1N)CCC(O)C3 (stereo not given) (33.3333 µM)	0.434
O=C1NCN(c2ccccc2)C12CCN(CCCC(c1ccc(F)cc1)c1ccc(F)cc1)CC2 [Fluspirilene] (14.0333 µM)	1.38
CNCCC(Oc1ccc(C(F)(F)F)cc1)c1ccccc1 (stereo not given) [Fluoxetine hydrochloride] (33.3333 µM)	0.204
NS(=O)(=O)C#Cc1ccccc1 [Pifithrin->m] (33.3333 µM)	5.28
N=C(N)SCCc1ccc(OCc2ccc([N+](=O)[O-])cc2)cc1 [KB-R7943 mesylate] (33.3333 µM)	0.61
CCCCCCCCCCCCCCCCn1cc[n+](Cc2ccccc2)c1C (11.1 µM)	0.00468
O=C1Nc2ccccc2/C1=C1/Nc2ccccc2C1=O [Indirubin] (63.5333 µM)	1.03
CC(C)c1cc(-c2n[nH]c(=O)n2-c2ccc3c(ccn3C)c2)c(O)cc1O [Ganetespib (STA-9090)] (33.3333 µM)	0.415
Clc1ccc(C2(c3ccc(-c4cn[nH]c4)cc3)CCNCC2)cc1 (33.3333 µM)	0.745
C[C@@H](CN1CCC(n2c(=O)[nH]c3cc(Cl)ccc32)CC1)NC(=O)c1ccc2ccccc2c1 (33.3333 µM)	0.16

SMILES	PSMB2 reference mRNA level
CS(=O)(=O)CCNCc1ccc(-c2ccc3ncnc(Nc4ccc(OCc5cccc(F)c5)c(Cl)c4)c3c2)o1 (6.66667 µM)	1.27
C#C[C@]1(O)CC[C@H]2[C@@H]3CCC4=Cc5oncc5C[C@]4(C)[C@H]3CC[C@@]21C [Danazol] (33.3333 µM)	0.993
CN1CCN(Cc2ccc(-c3cnc4[nH]cc(-c5ccc6[nH]ccc6c5)c4c3)cc2)CC1 (6.66667 µM)	0.507
CCN1CCC(n2cc(CNc3cc(Cl)c4ncc(C#N)c(Nc5ccc(F)c(Cl)c5)c4c3)nn2)CC1 (33.3333 µM)	0.0139
Cn1cc(CNCC2CCN(c3ncc(C(=O)NO)cn3)CC2)c2ccccc21 [Quisinostat] (33.3333 µM)	0.103
CNCc1ccc(-c2[nH]c3cc(F)cc4c3c2CCNC4=O)cc1 (33.3333 µM)	0.974
Cc1nc2ccc(-n3ncc(C(=O)c4cc5ccccc5[nH]4)c3N)cc2[nH]1 (33.3333 µM)	0.324
O=C(Nc1ncc(SCCN2CCCC2)s1)[C@]1(c2ccc(S(=O)(=O)C3CC3)cc2)C[C@H]1C1CCCCC1 (11.1 µM)	0.35
CN(C)C/C=C(/c1ccc(Br)cc1)c1cccnc1 [Zimelidine dihydrochloride] (11.1 µM)	0.28
Cc1ccc(NC(=O)C(C)C)cc1C1CCN(Cc2ccc(Oc3ccc(F)c(F)c3)cc2)CC1 (33.3333 µM)	2.26
CC(C)(C)c1cc(NC(=O)Nc2ccc(-c3cn4c(n3)sc3cc(OCCN5CCOCC5)ccc34)cc2)no1 [Quizartinib  (AC220)] (11.1 µM)	2.12
c1cc(OCCN2CCCCC2)cc(-c2n[nH]c3ccc(-c4nnc[nH]4)cc23)c1 (33.3333 µM)	0.677
CC(C)NCCCn1c(Sc2cc3c(cc2I)OCO3)nc2c(N)ncnc21 (33.3333 µM)	0.581
Cc1[nH]c(/C=C2\C(=O)Nc3ccc(S(=O)(=O)N(C)c4cccc(Cl)c4)cc32)c(C)c1C(=O)N1CCN(C)CC1 (33.3333 µM)	0.98
O=C(O[C@H]1CN2CCC1CC2)N1CCc2ccccc2[C@@H]1c1ccccc1 [Solifenacin succinate] (33.3333 µM)	0.935
C[C@@H]1CN(CCCn2c3ccccc3c3ccccc32)C[C@H](C)N1 [Rimcazole dihydrochloride] (33.3333 µM)	0.0107
CN1CCCN(C(c2ccccc2)c2ccc(Cl)cc2)CC1 (stereo not given) [Homochlorcyclizine dihydrochloride] (33.3333 µM)	1.19
CN(C)CCC(c1ccc(Br)cc1)c1ccccn1 (stereo not given) [Brompheniramine maleate] (33.3333 µM)	1.3
Cc1cnc(-c2cnc(NCCNc3ccc(C#N)cn3)nc2-c2ccc(Cl)cc2Cl)[nH]1 (33.3333 µM)	2.78
CN1CCC(NC(=O)c2cc(-c3c(O)cc(O)cc3Oc3ccc([N+](=O)[O-])cc3)on2)CC1 (33.3333 µM)	0.306
